The source of these data is PubChem BioAssay (NCI).

SMILES strings stand for the structures. “And” between values parts separate entries of the source, which are not always exact repeats. Equal values may be shown once. This is part of a sample that, as a whole, favours compounds with a hit. Of some 83,000 tested, about 20% had one in any assay.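 Testing used 96-well plates and a 48-hour single-concentration exposure. Example: -40 means 40% of the starting cells died.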 Values without a mark were called inactive. The source made the active and inactive calls. How the source made its calls: active means growth percent below 10; inactive means the rest.

In this assay the test system is HL-60(TB) leukemia. Kind of assay: NCI-60 one-dose screen, 48 h (100 = growth as untreated, 0 = no growth, -100 = all killed). As to conditions: 10 µM unless noted.
Turning to `O=C(O)c1ccc(OCc2ccccc2)cc1`, the growth is 103%.
The value for `CCOc1cc(CCNS(=O)(=O)c2ccc(C)cc2)c(C(C)=O)cc1OCC` was 46.5% [100 µM]; that for `COc1ccc(-c2nc(N/N=C/c3c[nH]c4ccccc34)nc(N3CCOCC3)c2C#N)cc1` was 47.9%.
In the case of `CCN(CC)CCOc1ccc(NC(=O)C(C(C)C)N2C(=O)/C(=C/c3ccc(Br)cc3)SC2=S)cc1` (stereo not given) it was 27.6%; in that of `COc1ccc(/C=N\Nc2ccc([N+](=O)[O-])cn2)cc1OC`, 100%.
In the case of `Cc1nn(-c2ccccc2)c(Oc2ccccn2)c1-c1nc2ccccc2s1` it was 85.3%; in that of `Cc1cc(NC(=O)CSCC(=O)O)no1`, 88.9%; in that of `COc1cc(NC(=O)CCl)ccc(=O)c1`, 77.1%.
As for `CC(=O)[C@H]1CC[C@H]2[C@@H]3C[C@H](C)C4=CC(=O)CC[C@]4(C)[C@H]3C(=O)C[C@]12C`, the growth is 79.7%.
Consider `N/C(=N\N=C\c1cc2ccccc2s1)N/N=C/c1cc2ccccc2s1`, for which the growth is 94.4%.
Take `CCCNC(=O)Oc1ccc(/C(=C(\C)c2ccccc2)c2ccc(OCCN3CCCCC3)cc2)cc1`: the growth was 63.1%.
Take `CCOC(=O)C1CCCN1C(=O)C1(NC(C)=O)CCCC1` (stereo not given): the growth is 98.4%.
The value for `COc1ccc(/C(C)=C(/c2ccc(OCCCN(C)C)cc2)c2ccc(OC(=O)Cc3ccccc3)cc2)cc1` was 72%; that for `O=C(Nc1cccc([N+](=O)[O-])c1)Nc1cccc([N+](=O)[O-])c1` was 13%.
In the case of `CCC(C)C1CCC(O)CC1` (stereo not given) it was 99.3%; in that of `COC(=O)[C@]1(C)CCC[C@]2(C)[C@H]3C[C@H]4C(C(C)C)=C[C@]3(CC[C@H]21)[C@H]1[C@@H]4[C@@H](OCCC#N)CC[C@@H]1OCCC#N`, 2.28% (active); in that of `CS(=O)(=O)c1ccc(-c2nc3cc(Cl)ccc3n2CC(=O)NO)cc1`, 91.9%.
As to `O=C(c1ccc(Cl)cc1)N1CCN(c2ccnc3cc(Cl)ccc23)CC1`, the growth was 102%.
Turning to `CC1CN(c2oc(-c3ccccc3)nc2C#N)CC(C)O1` (stereo not given), the growth was 101%.
Turning to `CN(C)c1ccc(/C=C\C(=O)c2ccccc2)cc1`, the growth is 76.6% and 81.7% and 75.5%.
For `O=C(c1ccccc1)c1ccc(-c2ccc(O)cc2)cc1`, the growth was 75.1%.
The value for `C(=C\c1nc2ccccc2[nH]1)/c1nc2ccccc2[nH]1` was 93.4%; that for `O=C(CCc1nnc2sc(COc3ccccc3)nn12)c1nc2ncccc2[nH]1` was 117%.
`COC(=O)/C=C\C(=O)OC`: the growth was 90.5%.
`CCCc1ccnc(NS(=O)(=O)c2ccc(N)cc2)n1`: the growth was 24.7%.
The value for `CCOc1ccc2nc(-c3cccc(OCC(=O)NC(C)C)c3)nc(Nc3ccc(-c4cn[nH]c4)cc3)c2c1` was 2.3% (active); that for `CC[C@@H](C)/C=C(C)/C=C/C(O)=C1\C(=O)N[C@@H](Cc2ccc(OC(=O)[C@@](OC)(c3ccccc3)C(F)(F)F)cc2)C1=O` was 8.34% (active); that for `O=C(CCl)N(O)c1ccc(/C=C/c2ccccc2)cc1` was 69.4% and 51%.
Regarding `CCOC(=O)C1(Cc2ccccc2)CCN(Cc2cccc(OC)c2O)CC1`, the growth was -11.6% (active).
With `O=[N+]([O-])c1cccc(-c2nc3cc4nc5ccccc5[nH]c4cc3n2)c1`, the growth is 91.5%.
In the case of `O=C1OCC2=C1C(c1cccc(Cl)c1)c1cc3c(cc1N2CCO)OCCO3` (stereo not given) it was -20% (active); in that of `CCN(CC)CCCCCCNc1ccnc2cc(Cl)ccc12`, 103%.
In the case of `COc1cc(C2CC(c3cccc(Nc4ccncc4)c3)=NN2c2ccc(Cl)cc2)cc(OC)c1OC` (stereo not given), the growth is -45.2% (active).
In the case of `CCSc1nnc(NC(=O)COc2ccc(Cl)cc2C)s1` it was 108%; in that of `COc1ccc(-c2n[nH]nc2-c2cc(OC)c(OC)c(OC)c2)cc1`, -8.64% (active).
The value for `NC(=S)N1N=C(c2ccccc2)CC1c1cn(-c2ccccc2)nc1-c1ccc(OCc2ccccc2)cc1` (stereo not given) was 114%.
The value for `CC(C)(C)CC(C)(C)c1ccc(OCCO)cc1` was 91.5%; that for `COc1cc(Nc2ccnc3ccc(Br)cc23)cc(OC)c1OC` was 24.8%.
Consider `CC(NC(N)=S)c1ccccc1` (stereo not given), for which the growth is 96.7%.
As for `Cn1cnc([N+](=O)[O-])c1Sc1ncn[nH]1`, the growth was 105%.
